Measured values reported in ChEMBL document CHEMBL4513216, “Probing the Open Global Health Chemical Diversity Library for Multistage-Active Starting Points for Next-Generation Antimalarials” (ACS Infect Dis, 2020).
Among all 69,000 compounds or so, about 8,600 (12%) showed an effect of 50% or more. Many of the other results were omitted from the sample, so strong results are more common in it than they were.

Each molecule was assayed on Plasmodium berghei (assay: Screen against P. berghei liver stage (PbLuc), transformed with Luciferase, at 10uM). Conditions: tested at 10 uM.
Type: functional, HepG2

Going from Cc1ccc(C(=O)NCCS(=O)(=O)N2CCSCC2)o1 to CNC(=O)CCc1cc(C2CCCN2S(C)(=O)=O)nc(C)n1 (centres undefined), the INHIBITION falls from 44.9% to 6.33%.

Going from Cc1nc2cc(O)nn2c(C)c1CCC(=O)N(C)Cc1cscn1 to Cc1noc(C)c1CN(C)CC(=O)N1CCc2sccc2C1, the INHIBITION rises from -16.6% to 14.4%.

First: O=C1CCCN1c1cccc(CNCc2nc(-c3ccco3)no2)c1
Second: CC1COCCN1Cc1nc(-c2ccc(F)cc2)no1 (centres undefined)
The INHIBITION of the first is lower: -8% for the first, -0.113% for the second.

Compared with Cn1nccc1CCC(=O)NC1CCCN(c2ccccn2)C1 (centres undefined), CCOCC(=O)N1C[C@H]2CC[C@@H](C1)N(Cc1ccccn1)C2=O is higher in INHIBITION: 25.05% for the first, 28.7% for the second.

Compared with CC(C)N(C)[C@@H]1CCN(Cc2nccs2)[C@H]1Cc1ccncc1, C[C@H](O)CNc1cc(-c2ccncc2)ncn1 is higher in INHIBITION: 24.6% for the first, 54.5% for the second.

Compared with COC1C[C@@H]2CN(C(=O)c3[nH]nc4c3CCCC4)C[C@@H]2C1 (some centres undefined), O=C(CCC1CCCC1)N1C[C@@H]2CC[C@H]1CN(Cc1ccncc1)C2 is higher in INHIBITION: 24.8% for the first, 27.6% for the second.

Compared with Cn1c(CN2CCCC(c3noc(C4CC4)n3)C2)cc(=O)n(C)c1=O (centres undefined), Cc1noc(C)c1CN1CCCC2(CCN(CC3CCCC3)C2)C1 (centres undefined) is higher in INHIBITION: -50.5% for the first, 49.4% for the second.

First: CNC(=O)c1cccc(C2CNCCN2C(=O)c2cccc(F)c2)c1 (centres undefined)
Second: Cc1ccc(C(=O)N2CC3(CCNCC3)c3cc(Cl)ccc32)cn1
The INHIBITION of the first is higher: 44.8% for the first, 5.04% for the second.

Going from COCCN1CCC2(CC1)CN(C(=O)N(C)C)c1ccc(C)cc12 to COCCN(Cc1cnn(C)c1)CC1CCN(C(C)C)CC1, the INHIBITION rises from 26.2% to 33.7%.

First: COc1ccccc1NC(=O)C1(c2ccccc2)CCOCC1
Second: COC(=O)CN1CC(c2nc(Cc3ccccc3)no2)C1
The INHIBITION of the first is higher: 6.26% for the first, -14.6% for the second.

Going from COCCOc1ccc(NC(=O)C2CC(=O)N(C3CC3)C2)cn1 (centres undefined) to CCN1CC(COC(=O)c2ccc(Br)cc2F)CC1=O (centres undefined), the INHIBITION falls from 4.71% to 0.0459%.

First: COCCN(Cc1ccc(C)cc1)CC1CCOC1 (centres undefined)
Second: COCCN(Cc1cnn(C)c1)CC1CCOC1 (centres undefined)
The INHIBITION of the first is higher: 67.4% for the first, 19.8% for the second.

First: c1cc(-c2cnc(NC3CC3)nc2[C@H]2CCCO2)ccn1
Second: OCCNc1cc(-c2ccncc2)ncn1
The INHIBITION of the first is lower: -12.3% for the first, 47.1% for the second.

Compared with Cc1ncc2c(n1)CN(Cc1nc(C)c(C)o1)CC2, Cc1nc(NCC(O)CN2CCCCCC2)c2c(C)nn(C)c2n1 (centres undefined) is lower in INHIBITION: 38% for the first, -30.3% for the second.

First: COc1ncc(CN2CCC3(CCCN(CC4CCC4)C3)C2)cn1 (centres undefined)
Second: COc1ncc(CN2CCC3(CCCN(CC4CCCCC4)C3)C2)cn1 (centres undefined)
The INHIBITION of the first is higher: 17.8% for the first, 6.94% for the second.

Compared with Cc1ncc(CN2CCC3(CCCN(CC4CCC4)C3)C2)cn1 (centres undefined), CCc1ncc(CN2CCC3(CCCN(CC4CCC4)C3)C2)cn1 (centres undefined) is higher in INHIBITION: 53.5% for the first, 57.5% for the second.

Compared with COCCc1ncc(CN2CCC3(CCCN(CC4CC4)C3)C2)cn1 (centres undefined), COCc1nn(CC2CC2)c2c1CN(Cc1ccco1)CC2 is lower in INHIBITION: 46.6% for the first, 26% for the second.

Compared with CC(=O)N1CC[C@H]2OCC[C@@H](C(=O)Nc3cccnc3C)[C@@H]2C1, CNC(=O)CCc1cc(C)nc(C2CCN(CC(=O)N(C)C)CC2)c1 is higher in INHIBITION: -1.28% for the first, 23.3% for the second.

First: C[C@H](O)CNc1cc(-c2ccccc2)ncn1
Second: CN(C)CCNc1ccc(-c2nc(COc3ccccc3)no2)cn1
The INHIBITION of the first is lower: 26.3% for the first, 56.5% for the second.

First: Cc1cc(CN2C[C@@H]3COC[C@]3(CNC(=O)c3ccsc3)C2)no1
Second: Cc1ccccc1-c1noc(-c2ccc(NCC3COCCO3)nc2)n1 (centres undefined)
The INHIBITION of the first is lower: -2.25% for the first, 32.3% for the second.

Compared with CNCCNc1ccc(-c2nc(-c3cccc(OC)c3OC)no2)cn1, COc1cccc(-c2noc(-c3ccc(NCCCN)nc3)n2)c1OC is higher in INHIBITION: 25.8% for the first, 46.7% for the second.

Going from CN(C)CCN(C)c1ccc(-c2nc(COc3ccccc3)no2)cn1 to CN(C)CCNc1ccc(-c2nc(-c3ccccc3F)no2)cn1, the INHIBITION rises from 41.3% to 80.7%.

First: CC(C)(CO)Nc1ccc(-c2nc(-c3ccccc3F)no2)cn1
Second: COc1cccc(-c2noc(-c3ccc(NCCCO)nc3)n2)c1OC
The INHIBITION of the first is higher: 91.3% for the first, 43.9% for the second.

Going from COC(=O)CNc1ccc(-c2nc(Cc3ccc(OC)cc3)no2)cn1 to O=C(O)c1ccccc1-c1cnc(Cn2c(=O)cc[nH]c2=O)s1, the INHIBITION falls from 26.6% to 22%.

Going from COc1cccc(NC(=O)CN(C(C)C)C2CC2)c1 to CC(C)N(CC(=O)Nc1cccc(C#N)c1)C1CC1, the INHIBITION rises from 20% to 54.8%.

Compared with CC(C)N(CC(=O)Nc1cccc(C(=O)N(C)C)c1)C1CC1, CCc1cnc(N2C[C@@H]3C[C@H](C(=O)N(C)C)[C@H](C2)O3)nc1 is lower in INHIBITION: -0.614% for the first, -46.9% for the second.

Compared with Cn1c(=O)n(C)c2cc(NS(=O)(=O)Cc3ccccc3)ccc21, Cc1ncc(CN(C)Cc2nc3cc(Cl)ccc3n2C)s1 is higher in INHIBITION: 2.03% for the first, 74% for the second.
